Cytotoxicity call data for 63 molecules are collected here from the antibiotic and cytotoxicity screens of Wong et al. (2023).

In all, about 39,000 compounds went through this assay and about 1,500 (3.8%) were called active. Shown is part of a subset that was picked to be rich in actives.

The test system of this test is HSkMC (human skeletal muscle cells). The test can be described thus: cytotoxicity call (relative viability < 0.9). The conditions noted are these: 10 µM.
Take `CCN1C(=O)CN(CC(=O)O)C1=O`: the cytotoxicity call was “inactive”.
`Cc1noc(C)c1NC(=O)N[C@H]1CC[C@@H](CC(=O)N2CCN(C)CC2)O[C@@H]1CO`: the cytotoxicity call was “inactive”.
For the molecule `C[C@@H]1CN([C@@H](C)CO)C(=O)c2cc(NC(=O)Nc3ccc(C(F)(F)F)cc3)ccc2O[C@@H]1CN(C)S(=O)(=O)c1ccc(Cl)cc1`, the cytotoxicity call is “active”.
Take `C[C@@H]1CN([C@H](C)CO)C(=O)c2cc(NC(=O)c3ccncc3)ccc2O[C@@H](C)CCCCO[C@H]1CN(C)C(=O)Nc1cccc2ccccc12`: the cytotoxicity call was “active”.
Regarding `C[C@H]1CN([C@@H](C)CO)C(=O)Cc2cc(NS(=O)(=O)c3cccs3)ccc2O[C@H]1CN(C)Cc1ccc(Cl)c(Cl)c1`, the cytotoxicity call was “active”.
Regarding `CCCCCCc1ccc(O)cc1O.Nc1c2ccccc2nc2ccccc12`, the cytotoxicity call was “inactive”.
As for `C[C@@H]1CCCCO[C@H](CN(C)Cc2ccc(C(F)(F)F)cc2)[C@H](C)CN([C@@H](C)CO)C(=O)c2cc(NS(=O)(=O)c3ccc(F)cc3)ccc2O1`, the cytotoxicity call is “active”.
As for `C[C@@H]1CN([C@@H](C)CO)C(=O)c2cc(NC(=O)CCN3CCOCC3)ccc2O[C@@H]1CN(C)CC1CC1`, the cytotoxicity call is “inactive”.
As to `C[C@@H]1CN([C@@H](C)CO)C(=O)Cc2cc(NC(=O)Nc3ccc(C(F)(F)F)cc3)ccc2O[C@H]1CN(C)S(=O)(=O)c1ccc(Cl)cc1`, the cytotoxicity call is “inactive”.
For `CC(C)NC(=O)N(C)C[C@@H]1Oc2ccc(NC(=O)Cc3ccccc3)cc2C(=O)N([C@@H](C)CO)C[C@H]1C`, the cytotoxicity call was “inactive”.
Consider `C[C@@H]1CCCCO[C@H](CN(C)CC2CC2)[C@@H](C)CN([C@H](C)CO)C(=O)c2cc(NC(=O)Nc3cccc4ccccc34)ccc2O1`, for which the cytotoxicity call is “inactive”.
Regarding `C[C@@H]1CN([C@@H](C)CO)C(=O)c2cc(NC(=O)Nc3ccc(C(F)(F)F)cc3)ccc2O[C@H]1CN(C)Cc1ccc2c(c1)OCO2`, the cytotoxicity call is “active”.
Regarding `O=C(O)CCCCN(CCc1ccccc1OCc1ccc(CCc2ccccc2)cc1)Cc1ccc(C(=O)O)cc1`, the cytotoxicity call was “inactive”.
On to `O=C(C[C@@H]1C[C@@H]2c3cc(NC(=O)Nc4ccc(C(F)(F)F)cc4)ccc3O[C@@H]2[C@@H](CO)O1)NCCc1ccccc1`, for which the cytotoxicity call is “inactive”.
Turning to `COc1ccc2c3c(ccc2c1)-c1[nH]c2ccccc2c1CC3`, the cytotoxicity call was “inactive”.
Under `O=C(/C=C/c1ccc(CNc2ccc([C@H]3O[C@@H](CSc4ccncc4)C[C@H](c4ccccc4)O3)cc2)cc1)NO` stands “active”; under `Nc1ncnc2c1ncn2[C@H]1O[C@@H](CO)[C@H](O)[C@@H]1O`, “inactive”; under `C[C@@H]1CN([C@H](C)CO)S(=O)(=O)c2ccc(C#Cc3ccccn3)cc2O[C@H]1CN(C)Cc1ccccc1`, “inactive”.
In the case of `O=C(C[C@@H]1C=C[C@@H](NC(=O)c2cccc(F)c2)[C@@H](CO)O1)NCCN1CCCC1`, the cytotoxicity call is “inactive”.
Turning to `C[C@@H]1CN([C@@H](C)CO)C(=O)c2cc(NC(=O)NC3CCCCC3)ccc2O[C@@H](C)CCCCO[C@H]1CN(C)CC1CCCCC1`, the cytotoxicity call was “inactive”.
Turning to `COc1ccc(CN(C)C[C@H]2OCCCC[C@H](C)Oc3ccc(NC(=O)Nc4cccc5ccccc45)cc3C(=O)N([C@@H](C)CO)C[C@@H]2C)cc1`, the cytotoxicity call is “inactive”.
`C[C@@H]1CN([C@H](C)CO)C(=O)Cc2cc(NC(=O)Nc3ccc(C(F)(F)F)cc3)ccc2O[C@@H]1CN(C)Cc1ccc2c(c1)OCO2`: the cytotoxicity call is “active”.
Turning to `COc1ccc2c3c(n(c2c1)C)[C@H](CO)N(C[C@]13CCN(CC1)C(=O)c1ccccn1)C(=O)c1ccccn1`, the cytotoxicity call was “inactive”.
Under `C[C@@H]1CN([C@H](C)CO)C(=O)c2cc(NC(=O)c3ccncc3)ccc2O[C@@H](C)CCCCO[C@@H]1CN(C)C(=O)Nc1cccc2ccccc12` stands “inactive”; under `COc1ccc(CN(C)C[C@H]2OCCCC[C@@H](C)Oc3ccc(NC(=O)Nc4ccccc4)cc3C(=O)N([C@H](C)CO)C[C@H]2C)cc1`, “active”.
For `Cl.N=C(N)NC(=N)N1CCOCC1`, the cytotoxicity call is “inactive”.
Under `C[C@H](CO)N1C[C@H](C)[C@H](CN(C)Cc2ccc(Cl)c(Cl)c2)Oc2ccc(NS(=O)(=O)c3ccc(F)cc3)cc2CC1=O` stands “inactive”; under `CN(CC(=O)O)C1CCCC1`, “inactive”.
As to `C[C@H]1CN([C@@H](C)CO)C(=O)Cc2cc(NS(=O)(=O)c3ccc(F)cc3)ccc2O[C@H]1CN(C)Cc1ccc(-c2ccccc2)cc1`, the cytotoxicity call is “active”.
As to `CN(C)CC(=O)N1[C@@H]2Cn3c(ccc(-c4ccccc4)c3=O)[C@H]1[C@@H](C(=O)N1CCOCC1)[C@@H]2CO`, the cytotoxicity call was “inactive”.
In the case of `COc1ccc(CN(C)C[C@H]2Oc3c(NC(=O)Nc4ccc(C(F)(F)F)cc4)cccc3C(=O)N([C@H](C)CO)C[C@@H]2C)cc1`, the cytotoxicity call was “active”.
Take `C[C@H](CO)N1C[C@H](C)[C@H](CN(C)CC2CC2)Oc2ccc(NS(=O)(=O)c3cccs3)cc2C1=O`: the cytotoxicity call was “inactive”.
Under `C[C@@H]1CN([C@H](C)CO)C(=O)c2cc(NS(=O)(=O)c3ccc(Cl)cc3)ccc2O[C@@H](C)CCCCO[C@@H]1CN(C)Cc1ccc(Cl)c(Cl)c1` stands “inactive”; under `C[C@@H]1CN([C@H](C)CO)C(=O)Cc2cc(NS(C)(=O)=O)ccc2O[C@@H]1CN(C)Cc1ccc(C(F)(F)F)cc1`, “inactive”; under `COc1ccc(S(=O)(=O)Nc2ccc3c(c2)C(=O)N([C@@H](C)CO)C[C@@H](C)[C@H](CN(C)S(=O)(=O)c2ccc(F)cc2)O3)cc1`, “inactive”.
Under `COc1ccc(C#Cc2ccc([C@@H]3[C@H]4CN(S(=O)(=O)c5cn(C)cn5)CCCCN4[C@H]3CO)cc2)cc1` stands “inactive”; under `COC(=O)c1ccc(O)cc1`, “inactive”.
`C[C@@H]1CN([C@H](C)CO)C(=O)c2cc(NC(=O)Nc3ccc(F)cc3)ccc2O[C@@H](C)CCCCO[C@@H]1CN(C)C(=O)NC1CCCCC1`: the cytotoxicity call is “inactive”.
For `C[C@@H]1CCCCO[C@@H](CN(C)CC2CC2)[C@H](C)CN([C@@H](C)CO)C(=O)c2cc(NC(=O)Nc3ccc(C(F)(F)F)cc3)ccc2O1`, the cytotoxicity call is “inactive”.
As for `CN1CCN(C(=O)C[C@@H]2CC[C@@H]3[C@H](COc4ccc(NC(=O)c5cscn5)cc4C(=O)N3C)O2)CC1`, the cytotoxicity call is “inactive”.
The entry for `Cc1ccc(S(=O)(=O)N(C)C[C@H]2Oc3ncc(C#CCC(C)C)cc3C(=O)N([C@@H](C)CO)C[C@H]2C)cc1` is “inactive”; for `C[C@H](CO)N1C[C@H](C)[C@@H](CN(C)S(=O)(=O)c2cccs2)Oc2ccc(NS(=O)(=O)c3ccc(F)cc3)cc2C1=O` it is “inactive”.
For `C[C@@H]1CN([C@H](C)CO)C(=O)Cc2cc(NS(C)(=O)=O)ccc2O[C@@H]1CN(C)S(=O)(=O)c1ccc(F)cc1`, the cytotoxicity call was “inactive”.
As for `C[C@@H]1CN([C@H](C)CO)C(=O)c2cc(NC(=O)Nc3ccc4c(c3)OCO4)ccc2O[C@@H](C)CCCCO[C@@H]1CN(C)Cc1ccc(C(F)(F)F)cc1`, the cytotoxicity call was “inactive”.
In the case of `C[C@H](CO)N1C[C@H](C)[C@H](CN(C)Cc2ccc(Oc3ccccc3)cc2)Oc2ccc(NC(=O)Nc3ccc(F)cc3)cc2CC1=O`, the cytotoxicity call was “inactive”.
`C[C@H]1CN([C@@H](C)CO)C(=O)c2cc(NC(=O)Nc3ccc(F)cc3)ccc2O[C@H]1CN(C)Cc1ccc(C(F)(F)F)cc1`: the cytotoxicity call was “inactive”.
As to `O=C(NO)c1cccc(C(=O)N/N=C/c2cc(I)cc(I)c2O)c1`, the cytotoxicity call was “inactive”.
On to `C[C@@H]1CN([C@@H](C)CO)C(=O)c2c(c3ccccc3n2C)-c2ccccc2CO[C@@H]1CN(C)Cc1cccc(F)c1`, for which the cytotoxicity call is “inactive”.
`C[C@@H]1CCCCO[C@H](CN(C)S(=O)(=O)c2ccc(F)cc2)[C@@H](C)CN([C@@H](C)CO)C(=O)c2cc(NC(=O)Nc3ccc(F)cc3)ccc2O1`: the cytotoxicity call is “inactive”.
With `C[C@@H]1CN([C@@H](C)CO)S(=O)(=O)c2ccc(Br)cc2O[C@@H]1CN(C)C(=O)c1cnccn1`, the cytotoxicity call is “inactive”.
`C[C@@H]1CN([C@H](C)CO)C(=O)Cc2cc(NC(=O)Cc3cn(C)c4ccccc34)ccc2O[C@@H]1CN(C)Cc1ccc(C(F)(F)F)cc1`: the cytotoxicity call is “inactive”.
Under `COc1ccc(NC(=O)Nc2ccc3c(c2)C(=O)N([C@@H](C)CO)C[C@@H](C)[C@@H](CN(C)C(=O)NC2CCCCC2)OCCCC[C@H](C)O3)cc1` stands “inactive”.
As to `C[C@@H]1CN([C@H](C)CO)C(=O)c2cccc(NC(=O)CCCCCC(=O)Nc3ccccc3N)c2O[C@H]1CN(C)CC1CCCCC1`, the cytotoxicity call is “inactive”.
For `C[C@H]1CN([C@@H](C)CO)S(=O)(=O)c2ccc(C#Cc3ccncc3)cc2O[C@H]1CN(C)S(=O)(=O)c1ccc(F)cc1`, the cytotoxicity call was “inactive”.
`Cn1cnc(S(=O)(=O)N[C@H]2CC[C@@H](CC(=O)N3CCN(c4ccccc4)CC3)O[C@H]2CO)c1`: the cytotoxicity call is “inactive”.
Consider `C[C@@H]1CN([C@H](C)CO)C(=O)c2cccc(NC(=O)C3CC3)c2O[C@H]1CN(C)S(=O)(=O)c1ccc(Cl)cc1`, for which the cytotoxicity call is “inactive”.
Take `C[C@H](CO)N1C[C@H](C)[C@H](CN(C)Cc2ccccc2)OCCCC[C@H](C)Oc2ccc(NC(=O)Nc3ccc(F)cc3)cc2C1=O`: the cytotoxicity call was “inactive”.
For `Cc1ccc(S(=O)(=O)Nc2ccc3c(c2)CC(=O)N([C@H](C)CO)C[C@H](C)[C@H](CN(C)Cc2ccc(Cl)c(Cl)c2)O3)cc1`, the cytotoxicity call was “active”.
In the case of `O=C1c2ccc3c4c(ccc(c24)C(=O)N1CCCCO)C(=O)N(CCCCO)C3=O`, the cytotoxicity call was “active”.
As to `CCS(=O)(=O)N(C)C[C@@H]1OCc2ccccc2-c2c(n(C)c3ccccc23)C(=O)N([C@@H](C)CO)C[C@@H]1C`, the cytotoxicity call was “inactive”.
Consider `C[C@@H]1CCCCO[C@H](CN(C)C(=O)Cc2ccccc2)[C@@H](C)CN([C@@H](C)CO)C(=O)c2cc(NC(=O)Nc3ccc(C(F)(F)F)cc3)ccc2O1`, for which the cytotoxicity call is “inactive”.
Under `C[C@@H]1CN([C@@H](C)CO)C(=O)Cc2cc(NC(=O)Cc3ccccc3)ccc2O[C@H]1CN(C)Cc1ccc(C(F)(F)F)cc1` stands “inactive”; under `CCCCC[C@H]1C[C@H]1C[C@H]1C[C@H]1CCCCCCCC(=O)O`, “inactive”.
